T cruzi growth-1: T. cruzi proliferation inhibition. T. cruzi beta-gal in NIH3T3, GalScreen luminescence, 90 h. inhibition, % at 8.34 µM. hit rate 5.9% among 77,000. AID 624255;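 active means mean inhibition above about 93%, with at least 55% of replicates each passing it, limit read from the data, passing the limit was not always enough; inconclusive means only one of those two conditions holds; inactive means neither condition holds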
Pf Dd2 growth: inhibitors of Plasmodium falciparum Dd2 growth. activity change, % at 10 µM. AID 1159554. hit rate 2.3% among 94,000. P. falciparum Dd2 growth, SYBR Green, 72 h; active compounds read low; in the data active means activity change below about -80%; inconclusive means no clear call, values can overlap the other calls
C diff HTS: inhibitors of Clostridium difficile growth | hit rate 0.25% among 86,000 | growth activity, negative = inhibition, % at 16 µg/mL (by protocol) | Clostridium difficile clinical isolate growth, OD600, 24 h; active compounds read low;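 active means mean growth activity at or below -80% and every replicate also at or below -80%; inconclusive means mean at or below -80% but some replicate above -80%; inactive means mean growth activity above -80%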
T cruzi growth-2: inhibitors of T. cruzi proliferation | shares compounds with T cruzi growth-1 | T. cruzi beta-gal in NIH3T3, GalScreen luminescence, 90 h | inhibition, % at 8.35 µM | hit rate 72% among 5,600;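 active means mean replicate inhibition above about 95% and at least 55% of replicates individually reaching it, limit read from the data; inconclusive means only one of the two criteria is met; inactive means neither criterion is met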
T cruzi growth-3: Trypanosoma cruzi proliferation inhibition. inhibition, % at 2.09 µM. hit rate 21% among 5,600. AID 651740. T. cruzi beta-gal in NIH3T3, GalScreen luminescence, 90 h. shares compounds with T cruzi growth-1;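 active means mean inhibition above about 95%, with at least 55% of replicates also reaching it, limit read from the data; inconclusive means meets just one of the two conditions; inactive means meets neither condition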
NIH3T3 tox: kills mouse NIH/3T3 fibroblasts; shares compounds with T cruzi growth-1; NIH/3T3 viability, CellTiter-Glo ATP luminescence, 90 h; cytotoxicity (signal decrease), % at 8.35 µM; hit rate 14% among 5,600;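 active means mean signal decrease across replicates above about 35% based on untreated-well scatter, with enough replicates individually passing, limit read from the data; inconclusive means no rule stated though some were filed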
3T3 cytotox 2: NIH/3T3 (mouse) viability loss; NIH/3T3 viability, CellTiter-Glo ATP luminescence, 90 h; AID 651744; hit rate 56% among 5,600; inhibition, % at 24.9 µM; shares compounds with T cruzi growth-1;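 active means mean loss of cell viability signal at or above a set limit, and enough replicates individually reaching it; inconclusive means meets only the mean limit or only the replicate share; inactive means meets neither condition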
A number is an active result; . = inactive; ? = inconclusive; / = not tested or not shown. Most compounds without a hit are left out; they make up all but 6.8% or so of the library.

SMILES | T cruzi growth-1 | Pf Dd2 growth | C diff HTS | T cruzi growth-2 | T cruzi growth-3 | NIH3T3 tox | 3T3 cytotox 2
CCN1[C@H](C(=O)NCc2ccccc2)[C@@H](CO)[C@@H]2Cn3c(ccc(-c4ccccc4OC)c3=O)[C@@H]21 | . | . | . | / | / | / | /
C[C@@H]1CCCCO[C@H](CN(C)C(=O)CCC(F)(F)F)[C@H](C)CN([C@@H](C)CO)C(=O)c2cc(NC(=O)Cc3ccccc3)ccc2O1 | . | / | . | / | / | / | /
CS(=O)(=O)Nc1ccc2c(c1)[C@H]1C[C@@H](CC(=O)NCc3cccnc3)O[C@H](CO)[C@H]1O2 | / | . | . | / | / | / | /
C[C@@H]1CN([C@H](C)CO)S(=O)(=O)c2ccc(C3=CCCC3)cc2O[C@H]1CN(C)C(=O)C1CCC1 | 110.7 | . | . | . | . | . | 24.3
COCC#Cc1ccc2c(c1)O[C@H](CN(C)Cc1cccnc1)[C@H](C)CN([C@H](C)CO)S2(=O)=O | . | . | . | / | / | / | /
CCCNC(=O)N1[C@H](CNC(C)=O)[C@@H](c2ccc(-c3ccccc3)cc2)[C@@H]1CO | 109.7 | . | . | . | . | . | .
C[C@H](CO)N1C[C@H](C)[C@H](CN(C)Cc2ccccc2)Oc2cc(/C=C/c3ccccc3)ccc2S1(=O)=O | 103 | . | . | 100 | 100 | . | 104
COc1cccc(S(=O)(=O)N(C)C[C@H]2Oc3ncc(C#CC(C)C)cc3C(=O)N([C@H](C)CO)C[C@@H]2C)c1 | . | . | . | / | / | / | /
CCNC(=O)[C@@H]1[C@@H](CO)[C@@H]2Cn3c(ccc(C4=CCCC4)c3=O)[C@@H]2N1C(=O)CC1CC1 | ? | . | . | . | . | . | .
C/C=C/c1cnc2c(c1)C(=O)N([C@H](C)CO)C[C@H](C)[C@H](CN(C)Cc1cncnc1)O2 | / | . | . | / | / | / | /
COc1ccc(CN(C)C[C@@H]2Oc3ccc(NS(=O)(=O)c4ccc(C)cc4)cc3CC(=O)N([C@H](C)CO)C[C@H]2C)cc1 | 110 | . | . | 114 | 106 | . | .
C[C@H](CO)N1C[C@H](C)[C@@H](CN(C)Cc2ccc(C(F)(F)F)cc2)Oc2ccc(NC(=O)NC3CCCCC3)cc2CC1=O | . | . | . | / | / | / | /
CCC(=O)N1[C@H](C(=O)NC2CCCC2)[C@@H](CO)[C@@H]2Cn3c(cccc3=O)[C@@H]21 | / | . | . | / | / | / | /
O=C(C[C@H]1CC[C@@H](NC(=O)c2ccccc2)[C@H](CO)O1)NCCc1ccncc1 | / | / | . | / | / | / | /
COc1cccc(NC(=O)N(C)C[C@H]2Oc3ncc(C#Cc4ccccc4)cc3C(=O)N([C@@H](C)CO)C[C@@H]2C)c1 | 123 | . | . | 112 | 110 | . | .
CCCN(C)C[C@@H]1OCCCC[C@H](C)Oc2ccc(NC(=O)Nc3ccc(F)cc3)cc2C(=O)N([C@@H](C)CO)C[C@@H]1C | 95.3 | . | . | 99.2 | . | . | .
C[C@@H]1CN([C@H](C)CO)C(=O)c2cc(NS(=O)(=O)c3cccs3)ccc2O[C@@H]1CN(C)C(=O)Nc1cccc2ccccc12 | . | . | / | / | / | / | /
C[C@H](CO)N1C[C@H](C)[C@@H](CN(C)Cc2ccc(Cl)c(Cl)c2)Oc2ccc(NC(=O)c3ccncc3)cc2CC1=O | . | . | . | / | / | / | /
O=C(C[C@@H]1CC[C@@H]2[C@H](COC[C@H](O)CN2Cc2ccc(Oc3ccccc3)cc2)O1)Nc1nccs1 | 133.1 | . | . | 100.4 | . | . | .
Cc1ccc(S(=O)(=O)N(C)C[C@H]2OCCCC[C@H](C)Oc3ccc(NC(=O)Cc4ccccc4)cc3C(=O)N([C@H](C)CO)C[C@@H]2C)cc1 | . | . | / | / | / | / | /
CN(C)C(=O)c1ccc(-c2ccc([C@H]3[C@@H](CO)N4CCCCN(S(C)(=O)=O)C[C@H]34)cc2)cc1 | . | . | . | / | / | / | /
COc1ccc(CN(C)C[C@@H]2Oc3ccc(NS(=O)(=O)c4ccc(C)cc4)cc3CC(=O)N([C@@H](C)CO)C[C@@H]2C)cc1 | 108 | . | . | . | . | . | .
COc1ccc(C#Cc2cnc3c(c2)C(=O)N([C@@H](C)CO)C[C@@H](C)[C@@H](CN(C)C(=O)c2ccccc2F)O3)cc1 | . | . | . | / | / | / | /
COc1ccc(CN(C)C[C@@H]2OCCCC[C@H](C)Oc3ccc(NC(=O)Nc4ccc(OC)cc4)cc3C(=O)N([C@H](C)CO)C[C@@H]2C)cc1 | 99 | . | / | 104 | 105 | . | 104
C[C@H]1CN([C@@H](C)CO)C(=O)c2cc(C#Cc3ccccc3)cnc2O[C@H]1CN(C)C(=O)c1ccccc1F | . | . | . | / | / | / | /
SMILES | T cruzi growth-1 | Pf Dd2 growth | C diff HTS | T cruzi growth-2 | T cruzi growth-3 | NIH3T3 tox | 3T3 cytotox 2
O=C(NCC[C@H]1CC[C@H](NS(=O)(=O)c2cccc(F)c2)[C@@H](CO)O1)C1CCCCC1 | / | . | . | / | / | / | /
O=C(Nc1ccccc1)N1C[C@@H]2[C@H](c3ccccc31)[C@@H](CO)N2CC1CCCC1 | . | . | . | / | / | / | /
C[C@H](NC(=O)C[C@H]1C[C@@H]2c3cc(NS(=O)(=O)c4ccc(F)cc4)ccc3O[C@@H]2[C@H](CO)O1)c1ccccc1 | . | . | . | / | / | / | /
CCCNC(=O)N1[C@@H](CO)[C@H](c2ccccc2)[C@@H]1CNC(=O)c1cccc(F)c1 | 101.9 | . | . | . | . | . | .
O=C(c1ccc(F)cc1)N1CCCCN2[C@@H](CO)[C@H](c3ccc(-c4ccc(F)cc4)cc3)[C@@H]2C1 | 104.4 | . | . | . | . | 43.9 | 105.8
C[C@H](CO)N1C[C@H](C)[C@H](CN(C)C)Oc2ccc(NS(=O)(=O)c3cccs3)cc2CC1=O | . | . | . | / | / | / | /
C[C@H](CO)N1C[C@H](C)[C@@H](CN(C)Cc2ccccc2)Oc2cc(C#C[C@@H](C)O)ccc2S1(=O)=O | . | . | . | / | / | / | /
CN(C)CC#Cc1ccc([C@H]2[C@H](CO)N3C(=O)CN(C(=O)c4ccc(F)cc4)C[C@@H]23)cc1 | / | . | . | / | / | / | /
CCC(=O)N1CCCCN2[C@@H](CO)[C@@H](c3ccc(/C=C/c4ccccc4)cc3)[C@@H]2C1 | 118.5 | . | . | 98.8 | . | . | 105.3
C[C@@H]1CN([C@@H](C)CO)C(=O)c2cc(C#CCc3ccccc3)cnc2O[C@H]1CN(C)Cc1cccc(F)c1 | 97 | . | / | 111 | . | . | 104
O=C(Cc1ccccc1)N1CC[C@H]2[C@H](CO)Nc3ccc(-c4cccc(F)c4)cc3[C@H]21 | . | . | . | / | / | / | /
CO[C@H]1CN(C)C(=O)c2ccc(NC(=O)c3ccccc3F)cc2OC[C@H](C)N(CC2CCOCC2)C[C@@H]1C | / | . | . | / | / | / | /
C[C@@H]1CN([C@H](C)CO)C(=O)c2cc(NS(=O)(=O)c3ccc(F)cc3)ccc2O[C@@H](C)CCCCO[C@H]1CN(C)Cc1ccc2c(c1)OCO2 | 111.8 | . | / | 106.4 | . | . | 103.8

Source: PubChem BioAssay (Broad Institute)
